TRPML1 blocker: human mucolipin-1 channel inhibition; Q9GZU1; TRPML1-inducible cells, Ca2+ dye fluorescence, FDSS; active compounds read low; inhibition of EC80 agonist-evoked calcium signal; activity change, negative = inhibition, % (test concentration not listed); 390,000 tested, 0.02% active; in the data active = activity change below about -50%; inconclusive = between about -30% and that limit;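 note: stimulus is agonist 54-4 at its EC80 concentration; % is set by controls: 0 for no effect and ±100 for the full control effect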
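Calcium fluorescence in TRPML1-DL cells induced overnight with Tet: a 110 s read after compound pin addition, then a 110 s antagonist read after challenge with 54-4 at 4 uM final (EC80).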
Vif-A3G inh: blocks the Vif interaction with human APOBEC3G. HeLa A3G-eYFP + Vif (tagged APOBEC3G with the HIV-1 protein that degrades it), YFP fluorescence, overnight. Potency, µM (top dose mostly 46.1 µM), for the others: at the highest dose activity, negative = active, actives largely listed as inhibitors. 410,000 tested, 0.076% active. AID 602310; note: potency is the fitted concentration of half-maximal effect; % is set by controls: 0 for no effect and ±100 for the full control effect; nearly all actives have a fitted effect of over 60% in size
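Read-out is eYFP fluorescence (Ex 488/Em 500-530) from Vif-expressing HeLa A3G-eYFP cells; more signal means A3G escaped Vif-mediated degradation. Cells plated overnight, compound pinned in, incubated overnight at 37 deg C.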
Vif-A3F inh: Vif-A3F binding inhibition | HeLa A3F-eYFP + Vif (tagged APOBEC3F with the HIV-1 protein that degrades it), YFP fluorescence increase | Potency, µM (highest dose often 46.1 µM), without a hit: top-dose activity, negative = active | 390,000 tested, 0.2% active; note: potency is the fitted concentration of half-maximal effect; % of control where 0% means no effect; nearly all actives have a fitted effect of over 65% in size
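HeLa cells stably expressing A3F-eYFP plus Vif, plated and incubated overnight at 37 deg C, then exposed to compounds overnight at 37 deg C. Blocked degradation read as raised yellow fluorescence (Ex 488/Em 500-530).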
Glioma ERSR ind: induces the endoplasmic reticulum stress response in human glioma cells. U87-MG GRP78 promoter luciferase reporter, 16 h. 420,000 tested, 0.02% active. Potency, µM, without a hit: top-dose activation, usual class: activators; note: potency is the fitted concentration of half-maximal effect; series mostly up to about 76 µM; % of control where 0% means no effect; nearly all actives have a fitted effect of over 35% in size
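ERSR induction read as luciferase luminescence (Bright-Glo, 10 min at room temperature) in stably transfected human U87-MG glioma cells exposed to compounds for 16 h, using GRP78 as sensor.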
12-LOX inh: inhibitors of human 12S-lipoxygenase ALOX12; P18054; purified 12hLO, xylenol orange hydroperoxide absorbance; Potency, µM (series often up to 108 µM), for the others: top-dose activity change, negative = inhibition, usual class: inhibitors; 580,000 tested, 1.1% active; note: potency is the fitted concentration of half-maximal effect; % is set by controls: 0 for no effect and ±100 for the full control effect
Target sequence (P18054 whole entry, looked up): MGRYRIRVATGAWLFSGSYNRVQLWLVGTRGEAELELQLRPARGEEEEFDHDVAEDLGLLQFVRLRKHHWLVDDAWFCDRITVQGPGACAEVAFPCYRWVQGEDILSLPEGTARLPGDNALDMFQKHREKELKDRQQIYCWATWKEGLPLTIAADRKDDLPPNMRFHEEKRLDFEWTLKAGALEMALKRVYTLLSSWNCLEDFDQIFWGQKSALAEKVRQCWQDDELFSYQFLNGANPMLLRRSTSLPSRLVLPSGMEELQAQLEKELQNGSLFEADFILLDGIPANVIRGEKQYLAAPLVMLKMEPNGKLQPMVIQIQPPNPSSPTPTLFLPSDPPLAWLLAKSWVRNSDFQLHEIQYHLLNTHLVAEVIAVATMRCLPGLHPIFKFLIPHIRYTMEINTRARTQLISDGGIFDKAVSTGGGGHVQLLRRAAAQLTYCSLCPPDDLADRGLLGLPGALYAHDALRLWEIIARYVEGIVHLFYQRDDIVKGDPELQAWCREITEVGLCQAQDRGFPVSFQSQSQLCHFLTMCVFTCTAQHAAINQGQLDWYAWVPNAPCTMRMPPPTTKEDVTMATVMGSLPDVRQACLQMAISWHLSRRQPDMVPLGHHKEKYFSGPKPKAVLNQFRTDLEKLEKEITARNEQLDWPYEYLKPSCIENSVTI
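Hydroperoxide product was detected by ferrous iron/xylenol orange as the 573 to 405 nm absorbance ratio. Arachidonic acid at 40 uM (final) was turned over for 30 min at room temperature by 150 nM human 12hLO, pH 7.0 Hepes buffer, after 15 min compound preincubation.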
TRPML1 ag: activates the human TRPML1 channel | TRPML1-expressing cells, Ca2+ dye fluorescence, FDSS | activation, % (no concentration beside the values) | Q9GZU1 | 410,000 tested, 0.12% active; in the data active = activation above about 50%; inconclusive = mostly about 30% to 49%; note: 0% is about no effect
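Tet-induced TRPML1-DL cells, 1,500 per well, cultured overnight, were loaded with a no-wash Ca2+ dye for 45–90 min. Calcium fluorescence was recorded on the FDSS for 110 s after compound addition, before the EC80 agonist (4 uM 54-4) was added.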
An asterisk follows results filed as active; u = inconclusive; x = not tested or not shown; ! = a repeat was not active. An excerpt weighted towards active compounds, which were near 1.3% of everything screened. Unless noted, calls come from the whole dose curve; as a rule, active = well fitted curve in the direction sought with a large enough effect; inconclusive = small, poorly fitted or top-dose-only effect, or another doubt; inactive = no such curve, though single readings can be large; an effect the other way counts as inactive or inconclusive.

SMILES	TRPML1 blocker	Vif-A3G inh	Vif-A3F inh	Glioma ERSR ind	12-LOX inh	TRPML1 ag
COc1ccc(/C=C2\SC(=O)N(CCCC(=O)Nc3cc(Cl)ccc3C(=O)O)C2=O)cc1	8	3%	16%	-14%	35µM*	3
O=C(c1ccccc1)c1c2c(cc3sc4ccccc4[n+]13)-c1cccc3cccc-2c13	7	6.3µM*	u	-2%	32µM*	54*
O=C(NCC1CC1)c1cccc(OC2CN(Cc3ccc(F)cc3F)C2)c1	x	x	x	x	25µM*	x
Cn1c(=O)c(Nc2ccc(Cl)cc2)c2c3c(cccc31)C(=O)c1ccccc1-2	-13	u	5µM*	0%	u	u
COc1ccc(/C(O)=C2/C(=O)C(=O)N(CCCN3CCOCC3)C2c2ccc(C)cc2)cc1 (stereo not drawn)	4	2%	3%	-4%	u	0
COCCCNc1nc2ccccc2nc1NS(=O)(=O)c1cc(Cl)ccc1Cl	11	-10%	-3%	-4%	40µM*	-1
COC(=O)C1=C(C)N(Cc2ccc(OC)cc2)C(=O)/C1=C\c1ccco1	3	-5%	-21%	-3%	u	0
C/C(=N\NC(=S)Nc1ccc(F)cc1)c1ccc2c(c1)OCCO2	42	u	u	1%	35µM*	1
O=C(Nc1ccc(F)cc1)C1C(c2ccccc2)C1(Cl)Cl (stereo not drawn)	-6	0%	-2%	0%	7.1µM*	1
O=S(=O)(Nc1nc2ccccc2nc1NC1CCCCC1)c1ccc(F)cc1	x	x	x	x	0.63µM*	x
O=C(NC1CC1)c1cccc(NC(=O)c2nn(Cc3ccccc3)c(=O)c3ccccc23)c1	x	x	x	x	-22%	x
N#Cc1c(N)n[nH]c1CCCNC(=O)c1cc(-c2ccco2)nc2ccccc12	x	x	x	x	20µM*	x
Cc1cccc(-n2c(-c3ccccc3)c[nH]c2=S)c1C	-1	-1%	-18%	1%	u	0
Cc1ccc(SCCN2CCN(Cc3ccccc3)CC2)cc1	13	0%	1%	0%	u	0
NNc1nc2sc3c(c2c(=O)[nH]1)CCc1ccccc1-3	8	-16%	3%	-6%	35µM*	1
O=c1cc(CN2CCN(c3cccc(Cl)c3)CC2)c2cc(Cl)ccc2o1	x	x	x	x	5%	x
Cc1ccc(/C=C(/C#N)C(=O)C(C)C)cc1C	x	x	x	x	7%	x
Cc1ccsc1C(=O)N1CCC2(CC1)NC(=O)N(c1ccc(F)cc1)N2	x	x	x	x	2.2µM*	x
COC(=O)CN1CCN(c2nc3c(c(=O)[nH]c(=O)n3C)n2Cc2ccccc2Cl)CC1	x	x	x	x	8%	x
COCCN1C(=O)/C(=C/c2ccc(N3CCCC3)cc2)SC1=S	-11	u	u	-1%	u	60*
CC1=Nc2ccccc2/C1=C/c1sc(=N)n(-c2nccs2)c1O	-15	13µM*	u	-18%	x	20
CN(C)CCNc1oc(-c2ccc(S(=O)(=O)N3CCCC3)cc2)nc1C#N	x	x	x	x	12%	x
Cc1cc(C)c2c(N)c(C(=O)NN3CC(=O)N(c4ccccc4)CC3=O)sc2n1	40	-2%	1%	-3%	50µM*	1
O=C(Nc1ccccc1)c1nnsc1S(=O)c1ccc(Cl)cc1 (stereo not drawn)	9	-17%	1%	-15%	14µM*	8
Cc1ccc(NC(=O)Cc2nnc(SCC(=O)c3ccc(C#N)cc3)n2C)cc1C	x	x	x	x	7%	x
SMILES	TRPML1 blocker	Vif-A3G inh	Vif-A3F inh	Glioma ERSR ind	12-LOX inh	TRPML1 ag
CC(=O)Nc1ccc(-n2cc(-c3ccccc3)[nH]c2=S)cc1	-5	1%	0%	-2%	28µM*	0
O=C(Cc1ccc(Br)cc1)NC1CCC(c2ccccc2)CC1 (stereo not drawn)	x	x	x	x	8%	x
CN1CCC(OC(=O)c2ccc(Cl)cc2Cl)CC1	8	3%	-6%	-4%	-5%	1
CCCCN(Cc1ccccc1)c1ccc(NS(=O)(=O)c2ccc(F)cc2)cc1C(=O)O	x	x	x	x	4µM*	x
CC(=O)Nc1ccc(NC(=O)C(C)Sc2nc3ccc(Cl)cc3c(=O)n2CC(C)C)cc1 (stereo not drawn)	x	x	x	x	3%	x
Cc1cccc(C)c1-n1nnnc1SC(C(=O)N(C)C)c1ccccc1 (stereo not drawn)	x	x	x	x	2%	x
Cc1ccc(C(C)C)c(OCCNCCc2ccccc2)c1	-18	4%	u	-6%	7.9µM*	1
Cc1noc(C)c1-c1cc(NC2CCNCC2)ncn1	x	x	x	-3%	22µM*	x
CC(C)=C1C(=O)NN(c2ccc(C)c(Cl)c2)C1=O	-1	-7%	0%	-1%	50µM*	0
COc1ccc(N/C=C2\C(=O)CCc3c2oc2cc(Cl)c(O)c(Cl)c32)cc1	53	3%	u	-2%	6.3µM*	0
CCN(CC(=O)Nc1c(F)cccc1F)C(=O)CCc1nc2sc3c(c2c(=O)[nH]1)CCCC3	2	-5%	4%	-7%	14µM*	0
O=C(CC1CC2CCC1C2)NCC12CC3CC(CC(C3)C1)C2 (stereo not drawn)	x	x	x	x	3%	x
O=C(c1ccc(Cl)cc1)c1oc2ccccc2c1CS(=O)c1ccc(Cl)cc1 (stereo not drawn)	-1	0%	-5%	-3%	4.5µM*	0
O=C(O)c1cc([N+](=O)[O-])ccc1NCCCc1ccccc1	-3	-4%	-2%	28µM*!	-16%	1
O=C1NC(=Nc2ccccc2)S/C1=C\c1ccccc1	19	u	-9%	3%	-14%	1
Cc1ccc(OCc2n[nH]c(=S)n2Cc2ccccc2)cc1	-5	-1%	-48%	-5%	-22%	-1
Cc1ccc(S(=O)(=O)Nc2ccc3[nH]c(=O)sc3c2)cc1C	-8	1%	0%	-1%	u	-1
CNC(=S)N/N=C/c1cccc(OCc2ccccc2F)c1	4	0%	u	0%	u	1
